# Experimental data taken from PubChem BioAssay (Tox21).
# Where “and” joins values, the source holds several entries; their conditions need not be identical. Equal entries are not always repeated. Inconclusive results are not listed. Entries that show only a call come without a potency. A structure can be active in one record and inactive in another. Calls of active or inactive are those of the source. Calls follow the shape of the full dose curve.
# Assay: qHTS assay for small molecule agonists of the antioxidant response element (ARE) signaling pathway - cell viability counter screen (AID 743203); also: nearly all actives have a fitted effect of over 55% in size
# Settings: ARE-bla HepG2 viability, CellTiter-Glo luminescence, 16 h; series mostly up to 73.3 µM
# Excerpt: National Center for Advancing Translational Sciences [NCATS]
# NIH Chemical Genomics Center [NCGC]
# U.S. Environmental Protection Agency [EPA]
# National Institutes of Environmental Health Sciences [NIEHS]
# National Toxicology Program [NTP]
# U.S. Food and Drug Administration [FDA]
# Oxidative stress has been implicated in the pathogenesis of a variety of diseases ranging from cancer to neurodegeneration. The antioxidant response element (ARE) signaling pathway plays an important role in the amelioration of oxidative stress. The CellSensor ARE-bla HepG2 cell line (Invitrogen) can be used for analyzing the Nrf2/antioxidant response signaling pathway. Nrf2 (NF-E2-related factor 2) and Nrf1 are transcription factors that bind to AREs and activate these genes. The CellSensor ARE-bla Hep G2 cell line contains a beta-lactamase reporter gene under control of the Antioxidant Response Element (ARE) stably integrated into HepG2 cells. The activation of the report gene under culture conditions can be detected by fluorescence intensity. This cell line has been used to screen the Tox21 10K compound library to identify agonists that induce oxidative stress. The cytotoxicity of the Tox21 compound library against the ARE-bla cell line was tested in parallel by measuring the cell viability using CellTiter-Glo assay (Promega, Madison, WI) in the same wells.
# Tox21 Assay Protocol Summary:
# ARE-bla HepG2 cells were dispensed at 2,000 cells/5 ul/well in 1536-well white wall/solid bottom plates using a Multidrop Combi (ThermoFisher Scientific, Waltham, MA) dispenser. After the assay plates were incubated at 37C/5% CO2 for 5 hrs, 23 nL of compounds dissolved in DMSO, positive controls or DMSO only was transferred to the assay plate by a pintool work station (Kalypsys, San Diego, CA). The plates were incubated at 37C/5% CO2 for 16 hrs, followed by addition of 4 ul/well of CellTiter-Glo reagent into the assay plates using a Flying Reagent Dispenser (Aurora Discovery, San Diego, CA). After 30 min incubation at room temperature, the luminescence intensity in the assay plates was measured using a ViewLux (PerkinElmer, Shelton, CT) plate reader.
# Potency is read from the fitted curve at half-maximal effect.
row,SMILES,Potency
1,COC(=O)N(C(=O)N1CO[C@@]2(C(=O)OC)Cc3cc(Cl)ccc3C2=N1)c1ccc(OC(F)(F)F)cc1,inactive
2,BrCBr,inactive
3,Clc1ccc(C(c2ccc(Cl)cc2)C(Cl)(Cl)Cl)cc1,48.9 µM (active) and inactive
4,Cc1ccc(OP(=O)(Oc2ccccc2)Oc2ccccc2)cc1,inactive
5,CCC(C)c1cc([N+](=O)[O-])cc([N+](=O)[O-])c1OC(=O)C=C(C)C (stereo not given),27.3 µM (active)
6,CC1(c2ccc(Oc3ccccc3)cc2)OC(=O)N(Nc2ccccc2)C1=O (stereo not given),24.5 µM (active)
7,O=C(NC(=O)c1c(F)cccc1F)Nc1cc(Cl)c(OC(F)(F)C(F)F)c(Cl)c1,inactive
8,Cc1c(Cl)c(=O)oc2cc(OP(=O)(OCCCl)OCCCl)ccc12,inactive
9,O=[N+]([O-])c1ccc2ccc3cccc4ccc1c2c34,inactive
10,CCCCCCCCCC[N+](C)(C)CCCCCCCCCC,43.3 µM (active)
11,CC(C)OC(=S)S,inactive
12,N#C/C=C/C#N,inactive
13,C[C@]12Cc3nonc3C[C@@H]1CC[C@@H]1[C@@H]2CC[C@@]2(C)[C@H]1CC[C@]2(C)O,inactive
14,O=c1[nH]c2ccccc2n1CCCN1CCC(n2c(=O)[nH]c3cc(Cl)ccc32)CC1,inactive
15,CNC(C)Cc1ccc2c(c1)OCO2 (stereo not given),inactive
16,COP(=O)(OC)SCn1c(=O)oc2cc(Cl)cnc21,48.6 µM (active)
17,c1ccc(Nc2ccc3ccccc3c2)cc1,inactive
18,CC(C)CCCCCOC(=O)c1ccccc1C(=O)OCCCCCC(C)C,inactive
19,O=C1NCN(c2ccccc2)C12CCN(CC1COc3ccccc3O1)CC2 (stereo not given),inactive
20,O=S(=O)(c1ccc(Cl)cc1)c1ccc(Cl)cc1,inactive

row,SMILES,Potency
1,Oc1c(Br)c(Br)c(Br)c(Br)c1Br,24.5 µM (active)
2,c1ccc(OCC2CO2)cc1 (stereo not given),inactive
3,CCCN(CCC)c1c([N+](=O)[O-])cc(S(N)(=O)=O)cc1[N+](=O)[O-],29.1 µM (active)
4,CC(=O)Nc1ccc2c(c1)Cc1ccccc1-2,inactive
5,COc1ccc(/C(=C/C(=O)N2CCOCC2)c2ccc(Cl)cc2)cc1OC,inactive
6,OC(c1ccc(Cl)cc1)(c1ccc(Cl)cc1)C(Cl)(Cl)Cl,43.3 µM (active)
7,Clc1ccc(COC(Cn2ccnc2)c2ccc(Cl)cc2Cl)cc1 (stereo not given),25.5 µM (active) and 19.3 µM (active) and 33.5 µM (active)
8,CCCN(CC)CC1COC2(CCC(C(C)(C)C)CC2)O1 (stereo not given),inactive
9,S=C(SSC(=S)N1CCCCC1)N1CCCCC1,inactive
10,CC(C)[C@H](C(=O)O[C@H](C#N)c1cccc(Oc2ccccc2)c1)c1ccc(Cl)cc1,inactive
11,CC[C@H]1C[C@@H]2C[C@H]3c4[nH]c5ccc(OC)cc5c4CCN(C2)[C@@H]13,inactive
12,CN(C)C(=S)[S-].CN(C)C(=S)[S-].[Cu+2],3.33 µM (active)
13,CC(C)OC(=O)C(O)(c1ccc(Cl)cc1)c1ccc(Cl)cc1,inactive
14,CC(C)(O)c1cnn2c(-c3ccc(F)c(-c4c(F)cccc4C#N)c3)cnc2n1,inactive
15,CC1(C)[C@H](C(=O)O[C@H](C#N)c2cccc(Oc3ccccc3)c2)[C@@H]1/C=C(\Cl)C(F)(F)F,inactive
16,CCN,inactive
17,CCN(CC)c1c([N+](=O)[O-])cc(C(F)(F)F)c(N)c1[N+](=O)[O-],inactive
18,Cc1cc(N=Nc2ccccc2C)ccc1N,inactive
19,CC(=O)/C=C/c1ccc2c(c1)OCO2,inactive
20,Oc1ccc(C(c2ccc(O)cc2)(C(F)(F)F)C(F)(F)F)cc1,inactive and 43.3 µM (active)
